The nature of assay [1]: stimulators of nuclear beta-catenin in C2C12, primary screen, imaging, WNT3A-conditioned medium, mouse C2C12, NPC library (AID 1117326; in the data active = nuclear beta-catenin stimulation mostly above about 4.2%, no sharp cut-off; inactive = mostly below about 10%; note: reference of the scale not given here). The note with it: stronger effect = higher value.
The nature of assay [2]: stimulators of insulin release from INS-1E, primary screen, cell-based, 5 mM glucose, NPC library (AID 1117329;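 active = compound raises insulin release from rat beta cells at 5 mM glucose, no numeric limit stated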; note: reference of the scale not given here). The following applies: rat INS-1E insulin secretion, at 10 µM, stronger effect = higher value.
A short description of assay [3]: growth inhibition of GSK3B-pretreated HCT116 cells – cell-based, CellTiter-Glo, 0.2 to 20 µM (AID 1117336;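 active = compounds lowering colon cancer cell viability after pretreatment blocking the GSK3B kinase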). The note with it: HCT116 viability after GSK3B inhibitor, at 20 µM, stronger effect = higher value.
The nature of assay [4]: inhibition of endothelial tube formation, primary screen, imaging, VEGF stimulated, CD31 staining, tube area, NPC library (AID 1117340;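 active = compound that reduces growth-factor-driven endothelial tube area in a mixed cell culture, no cutoff stated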). The following applies: VEGF-stimulated ADSC/ECFC co-culture, at 10 µM, stronger effect = higher value.
Assay [5] can be described thus: glucagon-like peptide 1 release enhancers, primary assay, NCI-H716 cell line, NPC library (AID 1117341;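 active = compound raises GLP1 secretion from the human gut endocrine cells, with no numeric limit stated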; note: reference of the scale not given here). The note with it: NCI-H716 cells, at 10 µM, stronger effect = higher value.
Assay [6] is described as follows: HCT116 colon cancer cell growth inhibition, primary screen, CellTiter-Glo luminescence, NPC library (AID 1117342;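 active = compounds that lower survival of HCT116 colon cancer cells in the luminescence readout, no numeric limit stated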). The note with it: at 20 µM (top of the series). In general terms: In ATP-based viability assays light output follows the ATP content of the culture.
Assay [7] can be described thus: CellTiter-Glo luminescent readout of SW480 viability loss, NPC library primary (AID 1117343). The note with it: CellTiter-Glo luminescence; at 20 µM (top of the series).
Assay [8] can be described thus: decreased DLD-1 cellular survival, CellTiter-Glo luminescent readout, NPC compound collection, primary HTS (AID 1117346;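 active = compounds that lower survival of DLD-1 colon cancer cells in the luminescence readout, no cutoff given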). The note with it: DLD-1 viability, CellTiter-Glo luminescence; at 20 µM (top of the series).

Active and inactive are the calls of the source.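 Rule for the calls, unless noted: active = compounds that lower viability of the colon cancer cells in the luminescence readout, with no numeric limit stated; inactive = the rest.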

With `COCC(=O)N(c1c(C)cccc1C)C(C)C(=O)OC` (stereo unspecified), the nuclear beta-catenin stimulation was 0.1% (inactive) in assay [1] (at 10 µM) and 0.5% in assay [1] (stimulation, at 2 µM). In assay [2], the insulin secretion stimulation was -1.7% (inactive). Besides, the viability decrease in assay [3] is -0.7% (inactive). Moreover, the tube area decrease in assay [4] was -6.8% (inactive). In assay [5], the GLP1 secretion stimulation is 1.9% (inactive). Further, the inhibition of viability in assay [6] was -27% (inactive). Moreover, the figures for the viability decrease (inhibition) in assay [7] and in assay [8] were 1.1% (inactive) and 8.85% (inactive), respectively.

For `O=C(CBr)Nc1ccc(Cl)cc1C(=O)c1ccccc1F`, the nuclear beta-catenin stimulation in assay [1] (at 10 µM) is -1.3% (inactive); in assay [1] (stimulation, at 2 µM), -1%. Further, the insulin secretion stimulation in assay [2] was 18.8% (inactive). Further, in assay [3], the viability decrease was 84.8% (active). Besides, the tube area decrease in assay [4] is 108% (active). Moreover, in assay [5], the GLP1 secretion stimulation was 21.4% (active). In addition, in assay [6], the inhibition of viability is 57.5% (active). For the same molecule, the viability decrease (inhibition) in assay [7] is 95.3% (active); in assay [8], 64.7% (active).

With `COP(=S)(OC)SCN1C(=O)c2ccccc2C1=O`, the nuclear beta-catenin stimulation in assay [1] (at 10 µM) was 0.4% (inactive); in assay [1] (stimulation, at 2 µM), 1.1%. The insulin secretion stimulation in assay [2] was -0.9% (inactive). Also, in assay [3], the viability decrease was -8.95% (inactive). For the same molecule, the tube area decrease in assay [4] was 1.5% (inactive). Further, in assay [5], the GLP1 secretion stimulation was 0% (inactive). In assay [6], the inhibition of viability was -8.5% (inactive). In addition, the viability decrease (inhibition) in assay [7] is 6.9% (inactive); in assay [8], 24.4% (inactive).

Consider `Oc1ccc([C@H]2CNCc3c2ccc(O)c3O)cc1O`, for which the nuclear beta-catenin stimulation in assay [1] (at 10 µM) is 0.8% (inactive); in assay [1] (stimulation, at 2 µM), 0.2%. For the same molecule, the insulin secretion stimulation in assay [2] was 3.5% (inactive). The viability decrease in assay [3] is 86.5% (active). The tube area decrease in assay [4] was 13.1% (inactive). Also, in assay [5], the GLP1 secretion stimulation was 23.9% (active). For the same molecule, in assay [6], the inhibition of viability is 57.5% (active). Also, the figures for the viability decrease (inhibition) in assay [7] and in assay [8] were 60.8% (active) and 38.4% (inactive), respectively.

As for `CNC(=O)NC(O)C(Cl)(Cl)Cl` (stereo unspecified), the nuclear beta-catenin stimulation is -0.4% (inactive) in assay [1] (at 10 µM) and -0.2% in assay [1] (stimulation, at 2 µM). In addition, the insulin secretion stimulation in assay [2] was -1% (inactive). Also, the viability decrease in assay [3] is -2.1% (inactive). The tube area decrease in assay [4] is -28.9% (inactive). Moreover, the GLP1 secretion stimulation in assay [5] is 3.1% (inactive). In addition, in assay [6], the inhibition of viability is -4.4% (inactive). Also, the viability decrease (inhibition) is 19.7% (inactive) in assay [7] and -1.55% (inactive) in assay [8].

As to `CC(=O)C1CCOC1=O` (stereo unspecified), the nuclear beta-catenin stimulation in assay [1] (at 10 µM) was -0.1% (inactive); in assay [1] (stimulation, at 2 µM), 1.2%. Further, the insulin secretion stimulation in assay [2] is 3.7% (inactive). For the same molecule, in assay [3], the viability decrease was 13.5% (inactive). In assay [4], the tube area decrease was -5% (inactive). Moreover, the GLP1 secretion stimulation in assay [5] is 2.7% (inactive). The inhibition of viability in assay [6] was 16.7% (inactive). The viability decrease (inhibition) in assay [7] was 1.5% (inactive); in assay [8] it was 1.4% (inactive).

For the molecule `CCCN(CCC)C(=O)Cc1c(-c2ccc(Cl)cc2)nc2ccc(Cl)cn12`, the nuclear beta-catenin stimulation is -2% (inactive) in assay [1] (at 10 µM) and -0.8% in assay [1] (stimulation, at 2 µM). The insulin secretion stimulation in assay [2] was 11.7% (inactive). In addition, in assay [3], the viability decrease is 10.8% (inactive). Also, the tube area decrease in assay [4] was -7.3% (inactive). The GLP1 secretion stimulation in assay [5] is -2.3% (inactive). Besides, in assay [6], the inhibition of viability is 49.5% (inactive). Also, the viability decrease (inhibition) in assay [7] is 18% (inactive); in assay [8], 27.1% (inactive).

As to `O=C1OC(c2ccc(O)c(S(=O)(=O)O)c2)(c2ccc(O)c(S(=O)(=O)O)c2)c2c(Br)c(Br)c(Br)c(Br)c21`, the nuclear beta-catenin stimulation in assay [1] (at 10 µM) was 3.3% (inactive); in assay [1] (stimulation, at 2 µM), 4.7%. Also, the insulin secretion stimulation in assay [2] was 0.75% (inactive). For the same molecule, the viability decrease in assay [3] is 22.6% (inactive). Moreover, the tube area decrease in assay [4] is -6.3% (inactive). Further, the GLP1 secretion stimulation in assay [5] is 6.8% (inactive). Further, the inhibition of viability in assay [6] is -59% (inactive). The viability decrease (inhibition) is 84.5% (active) in assay [7] and -56.3% (inactive) in assay [8].

In the case of `COc1cccc(C(=O)CCN[C@@H](C)[C@H](O)c2ccccc2)c1`, the nuclear beta-catenin stimulation is 20.8% (inactive) in assay [1] (at 10 µM) and -0.6% in assay [1] (stimulation, at 2 µM). In assay [2], the insulin secretion stimulation is 8.8% (inactive). In addition, in assay [3], the viability decrease was -1.3% (inactive). Also, the tube area decrease in assay [4] was 42% (active). For the same molecule, the GLP1 secretion stimulation in assay [5] is 0.7% (inactive). Further, the inhibition of viability in assay [6] is 2.3% (inactive). Moreover, the viability decrease (inhibition) in assay [7] was 91.6% (active); in assay [8], 75.9% (active).

As to `O=c1[nH]c2cc(Cl)ccc2n1C1CCNCC1`, the nuclear beta-catenin stimulation in assay [1] (at 10 µM) was 9.1% (inactive); in assay [1] (stimulation, at 2 µM), 19.6%. For the same molecule, in assay [2], the insulin secretion stimulation is 3.8% (inactive). Besides, in assay [3], the viability decrease was 1.8% (inactive). In addition, the tube area decrease in assay [4] was -3.4% (inactive). Further, the GLP1 secretion stimulation in assay [5] is 10.2% (inactive). For the same molecule, the inhibition of viability in assay [6] is 29.9% (inactive). The viability decrease (inhibition) in assay [7] is 10.3% (inactive); in assay [8], 12.5% (inactive).

For `CCOC(=O)NC(C)(C)Cc1ccc(Cl)cc1`, the nuclear beta-catenin stimulation in assay [1] (at 10 µM) was 7.3% (inactive); in assay [1] (stimulation, at 2 µM), -2.9%. For the same molecule, in assay [2], the insulin secretion stimulation was 2.1% (inactive). The viability decrease in assay [3] was 13.6% (inactive). The tube area decrease in assay [4] was 65.4% (active). Moreover, the GLP1 secretion stimulation in assay [5] was -1.8% (inactive). The inhibition of viability in assay [6] was 61.4% (active). In addition, the viability decrease (inhibition) was 31.1% (inactive) in assay [7] and 3.85% (inactive) in assay [8].

For `C1CN2CCC1CC2`, the nuclear beta-catenin stimulation in assay [1] (at 10 µM) is 0.4% (inactive); in assay [1] (stimulation, at 2 µM), 3.2%. Besides, the insulin secretion stimulation in assay [2] was 1.5% (inactive). Moreover, the viability decrease in assay [3] was -7.5% (inactive). Also, the tube area decrease in assay [4] is 9.8% (inactive). For the same molecule, in assay [5], the GLP1 secretion stimulation was 6.5% (inactive). Also, the inhibition of viability in assay [6] is 4% (inactive). Moreover, the figures for the viability decrease (inhibition) in assay [7] and in assay [8] were 4.8% (inactive) and 3.1% (inactive), respectively.

As to `CCO[C@H]1O[C@@H]2OC3(C)CC[C@H]4[C@H](C)CC[C@@H]([C@H]1C)[C@@]24OO3`, the nuclear beta-catenin stimulation was 6.9% (inactive) in assay [1] (at 10 µM) and 25.2% in assay [1] (stimulation, at 2 µM). For the same molecule, in assay [2], the insulin secretion stimulation was 2.6% (inactive). In addition, the viability decrease in assay [3] is 50.5% (active). Further, in assay [4], the tube area decrease was 34.8% (inactive). Further, the GLP1 secretion stimulation in assay [5] is 6.1% (inactive). Further, in assay [6], the inhibition of viability was 34.8% (inactive). The viability decrease (inhibition) in assay [7] is 37.5% (inactive); in assay [8], 37.1% (inactive).

As to `CCN(Cc1ccc(Cl)nc1)/C(=C/[N+](=O)[O-])NC`, the nuclear beta-catenin stimulation in assay [1] (at 10 µM) was -0.1% (inactive); in assay [1] (stimulation, at 2 µM), 1.1%. The insulin secretion stimulation in assay [2] was 3.5% (inactive). Moreover, the viability decrease in assay [3] is 3.9% (inactive). In assay [4], the tube area decrease is -21.3% (inactive). The GLP1 secretion stimulation in assay [5] is -4.7% (inactive). Also, the inhibition of viability in assay [6] is -3.27% (inactive). Further, the viability decrease (inhibition) is 13.3% (inactive) in assay [7] and 4.5% (inactive) in assay [8].

The values above are taken from PubChem BioAssay.
